Shown are actives, neighbours in structure and some others; about 11% of the full set was active somewhere.
MCF10A rereplic: A quantitative high throughput screen for small molecules that induce DNA re-replication in MCF 10a normal breast cells; MCF 10A DNA re-replication, Hoechst nuclear intensity, 48 h; Potency, µM (highest dose often 46.1 µM), actives largely listed as activators; 2.9% of 350,000 active; AID 624296, 2012; note: nearly all actives have a fitted effect of over 50% in size
Gal4-VP16 FLuc: VP16 counterscreen qHTS for inhibitors of ROR gamma transcriptional activity; Potency, µM (series often up to 53.6 µM), usual class: inhibitors; 3.5% of 310,000 active; Drosophila S2 Gal4-VP16 UAS-luciferase, luminescence, 20 h;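 note: Gal4-VP16 expression switched on by copper sulfate through the metallothionein promoter; nearly all actives have a fitted effect of over 50% in size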
IL-1B inflam inh: qHTS for Inhibitors of Inflammasome Signaling: IL-1-beta AlphaLISA Primary Screen. 4.7% of 360,000 active. activity change, % at 57.5 µM. THP-1 LPS/ATP IL-1B secretion, AlphaLISA, 16 h; hits give low values; in the data active = activity change below about -50%; inconclusive = mostly about -30% to -49%
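THP-1 cells pretreated 1 hr with compounds (up to 57.5 uM final), then stimulated with LPS (250 ng/mL final) plus ATP (1.25 mM final); secreted IL-1B measured by AlphaLISA after 16 hr, decreased signal indicating inhibition.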
RORgamma inh: qHTS for inhibitors of ROR gamma transcriptional activity; 5.4% of 310,000 active; Drosophila S2 Gal4-RORgamma UAS-luciferase reporter, 20 h; Potency, µM (series often up to 53.6 µM), usual class: inhibitors; Nuclear receptor ROR-gamma (Mus musculus), P51450; AID 2551, 2010; note: nearly all actives have a fitted effect of over 60% in size
Target sequence (P51450 whole entry, looked up, the tested form may be a part): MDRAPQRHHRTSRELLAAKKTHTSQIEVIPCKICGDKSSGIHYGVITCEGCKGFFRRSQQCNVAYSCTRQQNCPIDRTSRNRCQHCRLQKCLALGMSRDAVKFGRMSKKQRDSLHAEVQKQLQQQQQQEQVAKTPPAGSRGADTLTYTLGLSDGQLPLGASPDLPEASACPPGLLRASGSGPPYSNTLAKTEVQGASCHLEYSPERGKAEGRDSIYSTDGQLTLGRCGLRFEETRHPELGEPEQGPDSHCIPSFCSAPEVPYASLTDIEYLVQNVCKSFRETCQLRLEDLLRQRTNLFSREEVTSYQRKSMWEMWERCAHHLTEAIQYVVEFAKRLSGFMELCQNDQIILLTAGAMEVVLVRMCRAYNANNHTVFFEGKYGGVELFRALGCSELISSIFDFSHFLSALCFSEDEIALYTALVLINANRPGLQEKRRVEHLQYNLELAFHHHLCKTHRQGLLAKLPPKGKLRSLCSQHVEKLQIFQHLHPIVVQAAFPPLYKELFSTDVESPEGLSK
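Luminescence from a UAS-regulated Photinus luciferase reporter in stably transfected Drosophila Schneider cells is measured; decreased signal marks ROR gamma inhibition. Fusion expression is induced by 700 uM copper sulfate for 20 hr.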
SW480 rerep: A quantitative high throughput screen for small molecules that induce DNA re-replication in SW480 colon adenocarcinoma cells | SW480 DNA re-replication, Hoechst DNA content imaging, 48 h | Potency, µM (doses to about 46.1 µM), most hits filed as activators | 1.8% of 340,000 active | AID 624297, 2012; note: nearly all actives have a fitted effect of over 55% in size
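SW480 cells exposed to compounds for 48 hr at 37 C, 5% CO2, then Hoechst-stained 40 min. Nuclear DNA content imaged by fluorescence scanning (405 nm excitation, 500-530 nm emission); re-replication scored as increased high-intensity nuclei.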
Hits are given with their value; i = inactive; ? = inconclusive; nt = no result given; [ ] = dose if it differs, or a comment. Unless noted, calls come from the whole dose curve; as a rule, active = well fitted curve in the direction sought with a large enough effect; inconclusive = small, poorly fitted or top-dose-only effect, or another doubt; inactive = no such curve, though single readings can be large; an effect the other way counts as inactive or inconclusive.

SMILES | MCF10A rereplic | Gal4-VP16 FLuc | IL-1B inflam inh | RORgamma inh | SW480 rerep
O=C(CN1C(=O)c2cccc3cccc1c23)Nc1ccccc1C(=O)NCc1ccco1 | 21µM | nt | i | nt | i
CC1CCN(c2c(NCC3CCC(C(=O)Nc4ccccn4)CC3)c(=O)c2=O)CC1 (stereo unspecified) | i | i | i | i | i
CCCCCCCCCCCCCCCC(N)=O | nt | i | nt | i | nt
O=C1CC(N2CCSCC2)C(=O)N1c1ccccc1 (stereo unspecified) | i | i | i | i | i
O=C(Nc1nnc(-c2ccc(Cl)s2)o1)C1CC1 | ? | i | i | i | i
CN1CCN(NC(=O)c2cccc(C(F)(F)F)c2)CC1 | i | i | i | i | 5.8µM
O=C1C=C(NCCO)C(=O)c2cnccc21 | nt | 6.3µM | nt | 3.5µM | nt
Cc1ccc(S(=O)(=O)N2C3CCCCC3O[C@H]2CC(=O)c2cccs2)cc1 (stereo partly specified) | nt | nt | i | nt | nt
COc1ccc(OC)c(CNn2c(-c3cccc(C)c3)nc3ccccc3c2=O)c1 | ? | i | i | i | i
CCOc1ccc(NC(=O)C2CCCN2S(=O)(=O)c2ccc3c(c2)C(C)(C)C(=O)N3C)cc1 (stereo unspecified) | i | i | i | i | i
Cc1cc(Br)ccc1OCC(=O)N(Cc1nc(-c2ccccc2)no1)C(C)C | 18.4µM | i | i | ? | ?
COc1ccc(-c2cc3ncc(-c4ccccc4)c(N)n3n2)cc1 | i | 7.9µM | -55 | ? | i
O=C(NNC1=Nc2ccccc2SC1)c1ccccc1F | i | 0.71µM | i | 0.89µM | ?
O=C(Nc1ccccc1)OC[C@H](CN1CCCCC1)OC(=O)Nc1ccccc1 | i | i | nt | i[2.98 µM] | i
O=C(N/N=C/c1ccc2nccnc2c1)c1ccccc1O | nt | ? | nt | 6.3µM | nt
O=C(Nc1ccc2ccccc2c1)c1ccccc1O | ? | ? | -69 | ? | i
CCOc1ccc(-c2[nH]ncc2Oc2ccccc2OCC)c(O)c1 | i | ? | i | 10µM | i
COc1ccc(NC(=O)c2cc(C3CCCCN3S(=O)(=O)Cc3ccccc3)on2)c(C)c1 (stereo unspecified) | nt | nt | i | nt | nt
CCOC(=O)C1=C(C)Nc2ccccc2N=C1NC(=O)C1CCN(C(=O)c2ccccc2C)CC1 | i | nt | i | nt | i
CC(Oc1ccc(Cl)cc1Cl)C(=O)NC(=S)N1CCc2ccccc21 (stereo unspecified) | i | 0.891µM | i | 0.708µM | i
CSc1ccccc1-c1cnc2cccnn12 | nt | nt | -54.3 | nt | nt
CC(OC(=O)/C(C#N)=C/c1ccc(N(C)C)cc1)C(=O)N(C)Cc1ccccc1 (stereo unspecified) | 16µM | i | i | i | ?
COc1cc2c(cc1OC)C1C(=O)c3ccc4c(c3OC1CO2)C=CC(C)(C)O4 (stereo unspecified) | nt | 0.13µM | nt | ? | nt
C=C(CN(C)C)C(=O)c1cc(C)ccc1C | 2.6µM | nt | -101 | nt | 5.8µM
Cc1cc(C)c(O)c(-c2cc(C(=O)NCCc3ccc(S(N)(=O)=O)cc3)[nH]n2)c1 | i | i | -50.9 | i | i
SMILES | MCF10A rereplic | Gal4-VP16 FLuc | IL-1B inflam inh | RORgamma inh | SW480 rerep
NC(=O)[C@@H]1CC2(CC(c3cccc(NC(=O)COc4ccc(Cl)cc4)c3)=NO2)CN1C(=O)c1ccccc1 (stereo partly specified) | i | i | -65.1 | ? | i
COC(=O)c1ccc2nc(NC(=O)C3CC3)sc2c1 | i | ? | i | 8.91µM | i
Cc1ccc2c(c1)C1(SC(C)C(=O)N1c1ccc(Cl)cc1)C(=O)N2 (stereo unspecified) | nt | nt | i | nt | nt
CCN(CC)S(=O)(=O)c1ccc(N2CCOCC2)c(NC(=O)c2cccc3c(=O)c(C)c(-c4ccccc4)oc23)c1 | 3.7µM | nt | i | nt | i
COc1ccc2nc(N/C(N)=N/C(=S)Nc3ccc(C)c(C)c3)nc(C)c2c1 | nt | ? | nt | 0.79µM | nt
COc1cc(OC)c(OC)cc1/C=C1\Oc2cc(OS(C)(=O)=O)ccc2C1=O | i | i | i | i | i
CC(C)NC(=O)CS(=O)(=O)c1ccccc1 | i | i | i | i | i
Cc1cc(OC(C)C(=O)N2CCN(c3ccc(F)cc3)CC2)c2c(C)c(C)c(=O)oc2c1 (stereo unspecified) | i | i | i | i | i
COc1cc(/C(C#N)=C/c2ccccc2)c([N+](=O)[O-])cc1OC | i | i | -83.3 | ? | i
O=C(Nc1ccccc1)Nc1ccc2snnc2c1 | i | ? | i | ? | i
COc1ccc(-c2cc3nc(C)cc(-c4ccc(OC)cc4)n3n2)cc1 | 12µM | i | i | i | ?
O=C(CN1C(=O)c2ccccc2S1(=O)=O)Nc1ccccc1C(=O)NCc1ccco1 | i | i | i | i | i
COc1ccc(NC(=O)CN2C(=O)S/C(=C/c3cccn3-c3ccc(C(=O)O)cc3)C2=O)cc1 | nt | i | nt | i | nt
Cc1ccc(C(C(=O)NC2CCCCC2)N(Cc2ccco2)C(=O)Cc2c[nH]c3ccccc23)o1 (stereo unspecified) | ? | i | -77 | i | i
CCCCCCCN1C2=NCCCN2c2ccccc21 | ? | ? | -72 | i | ?
Cc1ccc2oc(-c3cccc(NC(=O)c4cc(-n5cnnc5)ccc4Cl)c3)nc2c1 | 8.2µM | ? | i | ? | ?
COc1ccccc1N(C)S(=O)(=O)c1ccc(C(=O)Nc2cccc(Br)c2)cc1 | ? | nt | -60 | nt | ?
CSc1cccc(CN2CCC(Oc3cccc(C(=O)N4CCCC4)c3)CC2)c1 | ? | i | ? | i | i
N=C(N)SCc1ccc(Cl)c2ccccc12 | ? | nt | -101.1 | nt | i
OC(COc1ccccc1)CN1CCC(Cc2ccccc2)CC1 (stereo unspecified) | ? | i | -72.0 | i | i[9.22 µM]
COC(=O)c1ccc(Cn2c(C)c(C(=O)NCc3ccc(C#N)cc3)sc2=O)o1 | nt | nt | i | nt | nt
Cc1cc(=O)n2c3ccccc3n(CC(O)CN3CCN(CCO)CC3)c2c1C#N (stereo unspecified) | i | i | ? | i | i
Cc1nn(C)cc1CNCc1ccc(OCC(O)CN(C)Cc2ccccc2)cc1 (stereo unspecified) | i | i | i | i | ?

Screens: PubChem, National Center for Advancing Translational Sciences (NCATS)
